# Laboratory results: PubChem BioAssay AID624252 (National Center for Advancing Translational Sciences (NCATS), 2012)
# This is one part of the list. Results filed as inconclusive are left out. Activity calls are given as the source filed them. The call rests on the fitted dose curve; in most records, active means well fitted cell-killing curve with a large enough effect; inconclusive means small, poorly fitted or top-dose-only effect; inactive means flat fitted curve, though single readings scatter.
# Assay: qHTS screen for small molecules that inhibit ELG1-dependent DNA repair: Hit Confirmation with Unstimulated Viability Assay;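 further: compound exposure lasted 16 hours before reading; nearly all actives have a fitted effect of over 55% in size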
# Conditions: cell viability counter-screen, luminescence; series mostly up to 45.9 µM; activity change, negative = loss of viability: at the top concentration
# Excerpt: Cancer cells divide rapidly compared to normal cells in the body. During cell division, cancer cells need to duplicate their genome by DNA replication. The failure of genome duplication leads to cancer cells' death. Therefore, inhibitors of DNA replication could specifically kill cancer cells. Based on this concept, many chemotherapeutic agents were developed and have been used to treat cancer patients. However, there are a limited number of agents available in the clinical setting, and some of those that do exist have low efficacy and severe side effects. Therefore, if we can find the compounds that effectively block DNA replication either by directly damaging DNA or by inhibiting other cellular mechanisms, the options for cancer treatment will be broadened. With this in mind, we developed a quantitative high-throughput ELG1-luciferase reporter gene assay. Small molecules that specifically block ELG1 function in response to DNA damage can be identified by monitoring the suppression of luciferase activity. Since ELG1 defines a pathway for repairing DNA damage, agents blocking ELG1 function can be used to sensitize cancer cells to chemotherapeutic agents whose mechanism of action involves the induction of DNA damage.
# NIH Molecular Libraries Probe Production Network [MLPCN]
# NIH Chemical Genomics Center [NCGC]
# Assay Provider: Kyungjae Myung, NHGRI, NIH
# For genotoxicity screening, 2,000 cells in 4 uL/well were dispensed into white, solid-bottom 1536-well plates using a solenoid-based dispenser. 23 nL compound or DMSO vehicle were added by a pin tool, the plates were incubated 16 hr at 37 °C and 5% CO2. 5 ul ONE-Glo (Promega) was then added to each plate and following a 30 min incubation at room temperature, luciferase activity was quantified on a ViewLux CCD-based plate reader.
# On the % scale 0 is the no-effect control and ±100 the full control effect; potency means the concentration at half of the fitted maximal effect.
SMILES,"activity change, negative = loss of viability",Potency
Cc1ccccc1NC(=O)CSc1nc2ccc(Nc3nc(N4CCOCC4)nc(N4CCOCC4)n3)cc2s1,-11.1% (inactive),–
COc1ccc(-c2cc(C(=O)N(C)CC(=O)Nc3ccccc3Cl)c3ccccc3n2)cc1OC,-15.8% (inactive),–
COc1ccc(NC(C)=O)cc1NC(=O)CN1CCN(C2c3ccccc3-c3ccccc32)CC1,-13.3% (inactive),–
CC12CCC(C(=O)N3CCN(c4ncccn4)CC3)(c3nc4ccccc4nc31)C2(C)C (stereo not given),-9.41% (inactive),–
NC(=O)c1sc2nc3c(c(-c4ccccc4)c2c1N)CCC3,-9.78% (inactive),–
COc1ccc(-c2nn(-c3ccccc3)cc2/C=C\C(=O)N2CCOCC2)cc1[N+](=O)[O-],6.03% (inactive),–
COc1ccc(NC(=O)C2CCC(CNc3c(N4CCCCC4)c(=O)c3=O)CC2)c(OC)c1 (stereo not given),–,25 µM (active)
CN(C)c1ccnc2sc3c(=O)n(Cc4ccccc4)cnc3c12,-1.4% (inactive),–
Cc1ccc(Nc2nc(N3CCOCC3)nc(N3CCOCC3)n2)cc1Cl,-6.73% (inactive),–
CC(=O)N1CCc2cc(Br)cc(S(=O)(=O)CCC(=O)Nc3c(C)n(C)n(-c4ccccc4)c3=O)c21,-1.72% (inactive),–
Nc1nnc(SCC(=O)Nc2ccc3nc(SCC(=O)Nc4ccccc4)sc3c2)s1,-15% (inactive),–
CS(=O)c1ccc(/C=C2\C=Cc3ccccc32)cc1 (stereo not given),-2.21% (inactive),–
CC(=O)c1c(C)n(-c2ccc(C)cc2)c2ccc(O)cc12,-1.71% (inactive),–
O=C(Nn1c(SCc2ccc([N+](=O)[O-])cc2)nc2ccccc2c1=O)c1ccc(F)cc1,-4.1% (inactive),–
CCc1ccc(N(CC)c2ncnc3nc[nH]c23)cc1,-6.97% (inactive),–
Cc1ccc(C)c(S(=O)(=O)N2CCN(c3ncnc4sccc34)CC2)c1,–,6.28 µM (active)
Cc1nnc(N/N=C/c2ccccn2)[nH]c1=O,-9.82% (inactive),–
CN(CC1CCCO1)S(=O)(=O)c1ccc(C(=O)Nc2ccc(F)cc2)cc1 (stereo not given),-7.82% (inactive),–
OCCCNc1nccc(-c2cc(Nc3cccc(Cl)c3)ncn2)n1,–,9.97 µM (active)
CS(=O)(=O)c1ccc2nc(NC(=O)C3CCCCC3)sc2c1,-2.4% (inactive),–
